Reference: the supplement of paper PMC10981050
Several values for one entry are separate records, joined by “and”; a condition that tells them apart may be missing. Equal values may be shown once. Where a name gives a salt, the structure may show the parent alone.

Each compound was assayed on K562 (assay: cell viability relative to vehicle control; higher = less cytotoxic). Details: 10 µM; SRSF2 genotype: SRSF2 P95H/wt.
Outline: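 Screening covered the Selleck bioactive, kinase and epigenetic probe libraries, less identity-inconsistent compounds, on CRISPR-edited mutant clones and isogenic wild-type clones of four leukaemia lines. Cells, at 2000 per well in 50 µL medium, received a single 10 µM acoustically dispensed dose. After 48 h the supernatant was removed and CellTiter-Glo luminescence was read. Viability was analysed in Genedata Screener as percent of the on-plate vehicle control.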

SMILES | cell viability
Cc1ccc(Nc2c(F)cccc2Cl)c(CC(=O)O)c1 [Lumiracoxib (COX-189)] | 96% and 98.3%
CC(C)=CCC[C@](C)(O[C@@H]1O[C@H](CO)[C@@H](O)[C@H](O)[C@H]1O)[C@H]1CC[C@]2(C)[C@@H]1[C@H](O)C[C@@H]1[C@@]3(C)CC[C@H](O)C(C)(C)[C@@H]3CC[C@]12C [Ginsenoside CK] | 82.7% and 78.2%
CCCCCCCCCC(C)=O [Methylnonylketone] | 93.2% and 96.8%
COc1cc(O)c(C(=O)/C=C/c2ccccc2)c(OC)c1 [Flavokawain B] | 23.3% and 39%
c1ccc(CNc2nc(NCc3ccccc3)c3ccccc3n2)cc1 | 17.4% and 10.9%
Nc1nonc1C(=Nc1ccc(F)c(Cl)c1)NO | 97% and 107%
NC(=O)c1ccc[n+]([O-])c1 [Nicotinamide N-oxide] | 110%
CCCCNC(=O)NS(=O)(=O)c1ccc(C)cc1 [Tolbutamide] | 98% and 102%
O=C(CCN1CCN(C(=O)OCc2cc(Cl)cc(Cl)c2)CC1)c1ccc2[nH]c(=O)oc2c1 | 88.6% and 96.5%
CC1=NN(c2ccccc2)C(=O)C1 [Edaravone (MCI-186)] | 107% and 105%
CNC(=C[N+](=O)[O-])NCCSCc1csc(CN(C)C)n1 [Nizatidine] | 106% and 107%
CC1=C(/C=C/C(C)=C/C=C/C(C)=C/C=C/C=C(C)/C=C/C=C(C)/C=C/C2=C(C)C(=O)[C@@H](O)CC2(C)C)C(C)(C)C[C@H](O)C1=O [Astaxanthin] | 104%
O=C(O)c1cc(O)c2c(c1)[C@@H]([C@H]1c3cc(C(=O)O)cc(O)c3C(=O)c3c(O[C@@H]4O[C@H](CO)[C@@H](O)[C@H](O)[C@H]4O)cccc31)c1cccc(O[C@@H]3O[C@H](CO)[C@@H](O)[C@H](O)[C@H]3O)c1C2=O [Sennoside B] | 75.3% and 75.2%
c1ccc2[nH]c(-c3cscn3)nc2c1 [Thiabendazole] | 105% and 101%
CC1(C)S[C@@H]2[C@H](NC(=O)C(c3ccccc3)S(=O)(=O)O)C(=O)N2[C@H]1C(=O)O (stereo partly specified) [Sulbenicillin Sodium] | 109% and 103%
COc1ccc(COc2ccc(Cc3cnc(N)nc3N)cc2OC)cc1 | 83.8% and 84%
CNC(=O)c1cnn(-c2nc(N)c3ncn([C@@H]4O[C@H](CO)[C@@H](O)[C@H]4O)c3n2)c1 [Regadenoson] | 106% and 105%
O=C1CCC(N2C(=O)c3ccccc3C2=O)C(=O)N1 (stereo unspecified) [Thalidomide] | 92.1% and 86.8%
C[C@@]1(C(=O)Nc2ccc(F)nc2)CCCN1c1nc(Nc2cc(C3CC3)n[nH]2)c2cccn2n1 | 61.4% and 72.2%
COc1cc(C(=O)NC2CCN(C)CC2)ccc1Nc1ncc2c(n1)N(C1CCCC1)CC(F)(F)C(=O)N2C | 24.5% and 48.3%
COc1nc2ccc(Br)cc2cc1[C@@H](c1ccccc1)[C@@](O)(CCN(C)C)c1cccc2ccccc12 [Bedaquiline] | 74.8% and 74.5%
CC(C)=CCC/C(C)=C/C=O [Citral] | 96% and 106%
O=C(/C=C/c1ccc(O)c(O)c1)c1ccc(O)cc1O [Butein] | 62% and 61%
COc1ccc(CCc2nc3cc(-c4c(C)noc4C)ccc3n2C[C@H](C)N2CCOCC2)cc1Cl | 80.9% and 86.9%
CC(O)c1cc(C(=O)N[C@@H](C)Cn2ccc(-c3ccc(C#N)c(Cl)c3)n2)n[nH]1 (stereo partly specified) | 87.9% and 91.4%
Cc1cc(C)nc(SCC(=O)Nc2ncc(Cc3cccc4ccccc34)s2)n1 | 79.2% and 84.5%
COc1ccc(CCNCc2ccc(OCc3ccc(Cl)nc3)c(OC)c2)cc1OC | 85.6% and 95.4%

Same assay, conditions: 10 µM; SRSF2 genotype: SRSF2 wt/wt

SMILES | cell viability
OC[C@H]1O[C@@](CO)(O[C@H]2O[C@H](CO)[C@@H](O)[C@H](O)[C@H]2O)[C@@H](O[C@H]2O[C@H](CO)[C@@H](O)[C@H](O)[C@H]2O)[C@@H]1O [D-(+)-Melezitose] | 97.6%
COc1ccc2c3c1O[C@H]1C[C@@H](O)C=C[C@@]31CCN(C)C2 [Galanthamine] | 99.9%
COc1cc(C(=O)O)ccc1O [Vanillic acid] | 111%
CN[C@H]1CC[C@@H](c2ccc(Cl)c(Cl)c2)c2ccccc21 [Sertraline HCl] | 52.8%
Clc1ccc(CSC(Cn2ccnc2)c2ccc(Cl)cc2Cl)cc1 (stereo unspecified) [Sulconazole Nitrate] | 62.7%
CC1(C)[C@@H](O)CC[C@]2(C)[C@H]3C(=O)C=C4[C@@H]5C[C@@](C)(C(=O)O)CC[C@]5(C)CC[C@@]4(C)[C@]3(C)CC[C@@H]12 [Enoxolone (Glycyrrhetin)] | 102%
C[C@H](N=C(NC#N)Nc1cccc2ncccc12)c1ccccc1 | 97%
CC(C)n1nc(-c2cc3cc(O)ccc3[nH]2)c2c(N)ncnc21 [Torkinib (PP242)] | 21.9%
CC1(C)O[C@@H]2C[C@H]3[C@@H]4CCC5=CC(=O)C=C[C@]5(C)[C@H]4[C@@H](O)C[C@]3(C)[C@]2(C(=O)CO)O1 [Desonide] | 102%
O=C(Nc1ccccc1)N1CCN(c2nc(-c3ccccc3)ns2)CC1 | 91.6%
O=C1C[C@@H](c2ccccc2)Oc2cc(O)cc(O)c21 [Pinocembrin] | 95.4%
CC1OC(OC2C(OC3CCC4(C)C(CCC5(C)C4CC=C4C6CC(C)(C)CCC6(C(=O)OC6OC(COC7OC(CO)C(O)C(O)C7O)C(O)C(O)C6O)CCC45C)C3(C)CO)OCC(O)C2O)C(O)C(OC2OC(CO)C(O)C(O)C2O)C1O (stereo unspecified) [Macranthoidin A] | 100%
Cc1ccc(Nc2c(F)cccc2Cl)c(CC(=O)O)c1 [Lumiracoxib (COX-189)] | 96.3%
CC(C)=CCC[C@](C)(O[C@@H]1O[C@H](CO)[C@@H](O)[C@H](O)[C@H]1O)[C@H]1CC[C@]2(C)[C@@H]1[C@H](O)C[C@@H]1[C@@]3(C)CC[C@H](O)C(C)(C)[C@@H]3CC[C@]12C [Ginsenoside CK] | 77%
CCCCCCCCCC(C)=O [Methylnonylketone] | 96.3%
COc1cc(O)c(C(=O)/C=C/c2ccccc2)c(OC)c1 [Flavokawain B] | 58%
c1ccc(CNc2nc(NCc3ccccc3)c3ccccc3n2)cc1 | 12.4%
Nc1nonc1C(=Nc1ccc(F)c(Cl)c1)NO | 101%
NC(=O)c1ccc[n+]([O-])c1 [Nicotinamide N-oxide] | 111%
CCCCNC(=O)NS(=O)(=O)c1ccc(C)cc1 [Tolbutamide] | 102%

SMILES | cell viability
O=C(CCN1CCN(C(=O)OCc2cc(Cl)cc(Cl)c2)CC1)c1ccc2[nH]c(=O)oc2c1 | 94.5%
CC1=NN(c2ccccc2)C(=O)C1 [Edaravone (MCI-186)] | 107%
CNC(=C[N+](=O)[O-])NCCSCc1csc(CN(C)C)n1 [Nizatidine] | 102%
CC1=C(/C=C/C(C)=C/C=C/C(C)=C/C=C/C=C(C)/C=C/C=C(C)/C=C/C2=C(C)C(=O)[C@@H](O)CC2(C)C)C(C)(C)C[C@H](O)C1=O [Astaxanthin] | 106%
O=C(O)c1cc(O)c2c(c1)[C@@H]([C@H]1c3cc(C(=O)O)cc(O)c3C(=O)c3c(O[C@@H]4O[C@H](CO)[C@@H](O)[C@H](O)[C@H]4O)cccc31)c1cccc(O[C@@H]3O[C@H](CO)[C@@H](O)[C@H](O)[C@H]3O)c1C2=O [Sennoside B] | 81.5%
c1ccc2[nH]c(-c3cscn3)nc2c1 [Thiabendazole] | 106%
CC1(C)S[C@@H]2[C@H](NC(=O)C(c3ccccc3)S(=O)(=O)O)C(=O)N2[C@H]1C(=O)O (stereo partly specified) [Sulbenicillin Sodium] | 97.7%
COc1ccc(COc2ccc(Cc3cnc(N)nc3N)cc2OC)cc1 | 80%
CNC(=O)c1cnn(-c2nc(N)c3ncn([C@@H]4O[C@H](CO)[C@@H](O)[C@H]4O)c3n2)c1 [Regadenoson] | 104%
O=C1CCC(N2C(=O)c3ccccc3C2=O)C(=O)N1 (stereo unspecified) [Thalidomide] | 84.5%
C[C@@]1(C(=O)Nc2ccc(F)nc2)CCCN1c1nc(Nc2cc(C3CC3)n[nH]2)c2cccn2n1 | 63.7%
COc1cc(C(=O)NC2CCN(C)CC2)ccc1Nc1ncc2c(n1)N(C1CCCC1)CC(F)(F)C(=O)N2C | 44.6%
COc1nc2ccc(Br)cc2cc1[C@@H](c1ccccc1)[C@@](O)(CCN(C)C)c1cccc2ccccc12 [Bedaquiline] | 85.4%
CC(C)=CCC/C(C)=C/C=O [Citral] | 94.4%
O=C(/C=C/c1ccc(O)c(O)c1)c1ccc(O)cc1O [Butein] | 76.8%
COc1ccc(CCc2nc3cc(-c4c(C)noc4C)ccc3n2C[C@H](C)N2CCOCC2)cc1Cl | 73.8%
CC(O)c1cc(C(=O)N[C@@H](C)Cn2ccc(-c3ccc(C#N)c(Cl)c3)n2)n[nH]1 (stereo partly specified) | 93.3%
Cc1cc(C)nc(SCC(=O)Nc2ncc(Cc3cccc4ccccc34)s2)n1 | 75.5%
COc1ccc(CCNCc2ccc(OCc3ccc(Cl)nc3)c(OC)c2)cc1OC | 89.8%
